Source: PubChem BioAssay AID504773 (Broad Institute, 2011)
Results with a measured potency or affinity are listed apart.

Target: Golgi-associated PDZ and coiled-coil motif-containing protein (Homo sapiens) (UniProt Q9HD26)
Assay: potency against CAL PDZ-peptide interaction – biochemical, fluorescence polarization, Cerulean-tagged CAL PDZ, cherry-picks, dose response (AID 504773);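 further: 0% = DMSO neutral wells and -100% = excess unlabeled competitor peptide wells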
Settings: CAL PDZ-peptide binding, 1 h; series mostly up to 50 µM; activity change, negative = inhibition: at the top concentration;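 active means polarization signal falls with dose and the fitted half-maximal concentration is at or below ten times the sample's top valid dose; inconclusive means flat curve at 30 to 70% inhibition, or poor fit; inactive means signal rises, flat within 30%, or potency beyond limit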

Activity change, negative = inhibition, inactive:
O=S(=O)(/N=C(/Nc1ccc(Cl)c(S(=O)(=O)N2CCOCC2)c1)c1ccc(F)cc1)c1ccccc1 -11%
c1ccc(CNc2nc(NCc3ccccc3)c3ccccc3n2)cc1 -10.5%
O=C(NCC(=O)N1CCC(N2CCCCC2)CC1)C1CCCCC1 7.41%
S=C(NCCc1ccccc1)NC1CCC(NC(=S)NCCc2ccccc2)CC1 (stereo unspecified) 18.7%
Cc1ccc2nc(NS(C)(=O)=O)sc2c1 9.89%
Cc1nc(N)c(CC(Br)CBr)c(Cl)n1 (stereo unspecified) 5.44%
O=C(NCC1CCCO1)c1cn(-c2ccccc2)nc1-c1ccc(F)cc1 (stereo unspecified) 14.8%
COc1ccc(Cl)cc1C(=O)Nc1ccc2c(c1)OCCO2 6%
O=C(c1ccc([N+](=O)[O-])cc1)N1CCC(Cc2ccccc2)CC1 -10.4%
C/C(=N\NC(=O)c1cc(-c2ccc(C)s2)nc2ccccc12)c1cccnc1 6.59%
COC(=O)C1CCN(C(=O)/C(C)=C\c2ccccc2)CC1 -13.2%
C[n+]1ccc(C(=O)Nc2ccccc2Cl)cc1 4.9%
CN(CC1CCCO1)S(=O)(=O)c1ccc(C(=O)Nc2ccc([N+](=O)[O-])cc2)cc1 (stereo unspecified) 22.9%
CCOc1ccc(C(=O)NCC(=O)N2CCC(C)CC2)cc1OCC 13.5%
COC(=O)c1ccccc1NC(=O)n1cc(C)cn1 9.59%
CCOc1ccc(C(=O)NC2CC3CCCC(C2)N3Cc2ccccc2)cc1 (stereo unspecified) -24.1%
COCCCNC(=O)c1c[nH]c2ccc(S(=O)(=O)N3CCC(C)CC3)cc2c1=O 32%
COc1ccccc1NC(=O)c1c([N+](=O)[O-])cnn1C 25.3%
COc1cc(NC(=O)c2cccs2)ccc1NC(=O)c1ccccc1Cl 2.7%
O=[N+]([O-])c1ccccc1/C=N/Nc1nc(N2CCCC2)nc(N2CCCC2)n1 7.89%
CC1CCCN(C(=O)Cc2cccc3ccccc23)C1 (stereo unspecified) 9.32%
CCOC(=O)CCNC(=O)N1CCCC(CNS(=O)(=O)Cc2ccccc2)C1 (stereo unspecified) -0.597%
CCNS(=O)(=O)c1ccc(CCC(=O)N2CCCC2)cc1 5.15%
CC(=O)Nc1cc(NC(C)=O)cc(C(=O)OCC(=O)Nc2ccc(S(=O)(=O)NC3=NCCCCC3)cc2)c1 19%
CN(c1nc(-c2ccc(Br)cc2)cs1)C1CCS(=O)(=O)C1 (stereo unspecified) 28.1%
Cc1c(C(=O)OCC(=O)NC(=O)NC2CCCCC2)cccc1[N+](=O)[O-] 9.38%
O=C(c1ccccc1)C(CCc1ccccn1)CCc1ccccn1 -15.5%
O=C(Nc1ccc(Cl)cc1)c1ccc(CN2CCc3ccccc3C2)cc1 -19.8%
O=C(NCc1cccs1)c1cccn2c(=O)c3sccc3nc12 12.7%
COCCOC(=O)c1c(C)oc2ccc(OS(C)(=O)=O)cc12 -40.2%
COc1cc(C2NC(=O)NC(C)=C2C(=O)OC2CCCCC2)cc(Br)c1O (stereo unspecified) 23.5%
O=C(NNS(=O)(=O)c1ccc(Cl)cc1)c1cccs1 20.6%
CC1CCCCC1NCC(=O)NCc1ccc(F)cc1 (stereo unspecified) -33.3%
CC(C)(C)OC(=O)N[C@@H](Cc1c[nH]c2ccccc12)c1nnc(SCC(N)=O)o1 13.3%
CCN(C(=O)CSc1ncccc1C(=O)O)C1CCCCC1 29.8%
CC(C)(C)c1nn(-c2ccccc2)c2[nH]c(=O)c(C=O)cc12 -49.3%
